# Test results from PubChem BioAssay (EPA / NIEHS).
# Active and inactive are the calls of the source. How the source made its calls: active means hit-call score of the fitted dose curve at least 0.9, where 1 is the maximum; inactive means score below 0.9.
# Read-out: Forkhead box O3 (FOXO3), FOXO3 (gene 2309)
# Assay: LTEA_HepaRG_FOXO3: Life Technologies and Expression Analysis (LTEA) Assay for Forkhead box O3 (FOXO3) using HepaRG (AID 2283459)
# Settings: mRNA level, 48 h; actives raise or lower the signal
# Description: LTEA_HepaRG is a cell based, multiplexed-readout assay that uses HepaRG, a human liver cell line, with measurements taken at 48 hours after chemical dosing on a 96-well plate.LTEA_HepaRG_FOXO3 is one of 102 assay component(s) measured in the LTEA HepaRG cell culture assay. It is a marker of Cell proliferation, survival, death.Data from the assay component LTEA_HepaRG_FOXO3 was analyzed into 1 endpoint. This assay endpoint, LTEA_HepaRG_FOXO3, was analyzed with bidirectional fitting relative to DMSO as the negative control and baseline of activity. Using a type of inducible reporter, measures of mRNA induction for gain or loss-of-signal activity can be used to understand regulation of transcription factor activity. To generalize the intended target to other relatable targets, this assay endpoint is annotated to the dna binding intended target family, where the subfamily is forkhead box protein.
# A total of 1060 chemcials from the ToxCast library were tested in eight-point concentration-response experiments. Cell culture and cytotoxicity assays were conducted at Thermo Fisher Scientific's Custom Services facility (Madison, WI). A single lot of human HepaRG cells (Thermo Fisher Scientific, Frederick, MD) was used for the cell culture experiments. 96-well format collagen type I coated plates of human HepaRG cells were prepared using established methods. Briefly, cryopreserved HepaRG cells were thawed, plated at a density of approximately 100,000 cells/well in HepaRG Thaw, Plate, and General Purpose media (HPRG770, Thermo Fisher Scientific), and incubated for 48 hours. 0.5% DMSO was selected as vehicle control to balance the requisite need of DMSO in HepaRG cultures to maintain differentiation (for example, baseline metabolism, proportions of hepatocytes vs. cholangiocytes), while enabling further hepatic receptor pathway activation (for example, PXR and CAR) in response to chemical exposure. 48 hours after plating, the culture medium was replaced with HepaRG Serum-Free Incudtion Media. Cells were exposed to each test chemical in duplicate and maintained in CO2 incubators for another 48 hours. Chemical plates were thawed to room temperature and 200x concentrations of treatment groups were prepared. 8-point conentration-reponse curves were made with the highest exposure at 100 uM, followed by half-log dilutions, all in 0.5% DMSO. Each test plate contained variouse controls, induction positive controls (1mM phenobarbital), cytotoxicity positive controls ([…] aflatoxin B1), vehicle controls (0.5% DMSO), and total lysis controls (0.5% DMSO). Cell morphology images were taken using an Essen IncuCyte FLR automated microscope, with six 96-well plates imaged in about 24 minutes. Images were captured and exported and JPEG files. Spent culture media was transfered to black-well plates for the LDH assay, and remaining media was sorted at -80 C for later use. Cells were treated with RLT buffer and frozen until shipped for gene expression analysis. Total RNA was isolated from the cell suspension in 75 uL of Buffer RLT (Qiagen, Germantown, MD 20874) by Quintiles/Expression Analysis (Durham, NC) using a custom isolation procedure. Total RNA from each plate well was transferred to a preamplification plate. Fluidigm's 96.96 Dynamic ArrayTM (Fluidigm, Amsterdam, the Netherlands) technology was used for gene expression analyses by quantitative reverse transcription polymerase chain reaction (qRT-PCR, performed by Quintiles/Expression Analysis, Durham, NC)89. Standard TaqManTM Assays (Applied Biosystems/ThermoFisher Scientific, Foster City, CA) were used to assess the expression of 93 genes selected based on their selectivity and sensitivity to important hepatic receptors known to be modulated by environmental chemicals; importance in human hepatocyte functionality; and hepatotoxicity. […]
SMILES,outcome,AC50
Cc1ccccc1Cl,inactive,–
COc1ccc2c(c1)c(CC(=O)O)c(C)n2C(=O)c1ccc(Cl)cc1,inactive,–
CC(C)(C)c1cc(O)c(C(C)(C)C)cc1O,inactive,–
CCCCc1ccc2c(n1)[C@@H](c1ccc(OC)cc1C[C@H](C)C(=O)O)[C@H](C(=O)O)[C@H]2c1ccc2c(c1)OCO2,inactive,–
COc1cc(S(=O)(=O)O)c(C)cc1N=Nc1c(O)ccc2cc(S(=O)(=O)O)ccc12,inactive,–
COC(=O)c1ccc(O)cc1,inactive,–
CC=Cc1ccc(O)c(OC)c1,inactive,–
CCCCOC(=O)CCCCCCCCC(=O)OCCCC,inactive,–
CCCCCCCCCCC,inactive,–
CCc1c(C(=O)NN2CCCCC2)nn(-c2ccc(Cl)cc2Cl)c1-c1ccc(Br)cc1,inactive,–
Cc1ccc(Cl)cc1,inactive,–
C=CCc1ccc(O)c(OC)c1,inactive,–
Clc1cc(Cl)c(Cl)cc1Cl,inactive,–
CC(CO)OC(C)CO (stereo not given) (tested in a mixture with another compound),inactive,–
Cc1ccc(C(C)C)c(O)c1,inactive,–
Cc1nc(-c2ccc3c(c2)CCN(CCC2CCC(NC(=O)/C=C/c4ccc(F)cc4)CC2)CC3)no1 (stereo not given),inactive,–
FC(F)(F)C(F)(F)C(F)(F)C(F)(F)C(F)(F)C(F)(F)CCI,inactive,–
Nc1ccc2c(c1)C(=O)c1ccccc1C2=O,–,3 µM (active)
COCCOCCOC,–,9.92 µM (active)
COCCOC[C@H](CC1(C(=O)NC2CCC(C(=O)O)CC2)CCCC1)C(=O)Oc1ccc2c(c1)CCC2 (stereo not given in full),inactive,–

SMILES,outcome,AC50
CCCCCCCC=O,inactive,–
Cc1ccc(N(C)C)cc1,inactive,–
O=C(OCCCCCOC(=O)c1ccccc1)c1ccccc1,–,0.14 µM (active)
CCCCN(CCCC)CCCC,inactive,–
CCCCCCOCCO,inactive,–
O=c1c(O)c(-c2ccc(O)c(O)c2)oc2cc(O)cc(O)c12,inactive,–
Cc1cccc(C)c1O,inactive,–
COc1cc(-c2nc(NC(=O)c3cc4cc(C)cc(C)c4n3CC(=O)O)sc2CCC2CCCCC2)c(OC)cc1Cl,–,20.6 µM (active)
CCCCCCCCCCCCCCCC,inactive,–
CCOC(=O)C(C)(C)Oc1ccc(Cl)cc1,inactive,–
CCCCCCCCCCCC(=O)OC,inactive,–
CN[C@H]1CC[C@@H](c2ccc(Cl)c(Cl)c2)c2ccc(S(N)(=O)=O)cc21,inactive,–
c1cc(-c2ccncc2)ccn1,inactive,–
C[Si]1(C)O[Si](C)(C)O[Si](C)(C)O[Si](C)(C)O1,inactive,–
Oc1ccc2c(c1)OC[C@@H](N1CCC(O)(c3ccc(F)cc3)CC1)[C@H]2O,inactive,–
Nc1ccccc1N,–,63.3 µM (active)
CNCc1cc(F)ccc1Oc1ccc(Cl)c(Cl)c1,inactive,–
CCOc1ccc2c(c1)C(C)=CC(C)(C)N2,inactive,–
Cc1ccc(C)c(C)c1,inactive,–
CC1=C(/C=C/C(C)=C/C=C/C(C)=C/CO)C(C)(C)CCC1,inactive,–
